Values joined by “and” are separate entries in the source; they are usually repeats but may differ in a detail not shown here. Identical values can stand only once. ± gives the standard deviation of the averaged measurements.
Experiments:
Conditions in all cases: concentration: 10 µM; 24 h
HCC1569 [1] = assay: cell number relative to DMSO (% of DMSO); higher = more cells (less growth inhibition / toxicity)
Summary of the method: (§1)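 Treatment: HCC1569 and TDF cells, 800 per well in 384-well plates with RPMI and 10% FBS, were given compounds at 10 µM for 24 h at 37 °C, in triplicate. Readout: after 3.7% formaldehyde fixation, cells were stained with a rabbit anti-H1.0 antibody, an AlexaFluor 647 secondary and DAPI. Reported values are H1.0 nuclear intensity or cell number as percent of the plate control, taken as the median of replicates, with positional smoothing for HCC1569.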

TDF [2] = assay: as above
Summary of the method: as §1

TDF [3] = assay: H1.0 immunofluorescence intensity relative to DMSO (% of DMSO); higher = stronger H1.0 induction, active = 120 or more
Summary of the method: as §1

HCC1569 [4] = assay: H1.0 immunofluorescence intensity relative to DMSO (% of DMSO); higher = stronger H1.0 induction, active = 140 or more
Summary of the method: as §1
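Throughout, for H1.0 immunofluorescence intensity relative to DMSO: TDF is a line of transformed human dermal fibroblasts of mesenchymal origin.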
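Throughout, for cell number relative to DMSO: TDF denotes transformed human dermal fibroblasts of mesenchymal origin.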

Structure (SMILES) | cell number (HCC1569 [1]) | cell number (TDF [2]) | H1.0 immunofluorescence intensity (TDF [3]) | H1.0 immunofluorescence intensity (HCC1569 [4])
CC(C)=CCCC(C)=CCCC(C)=CCSCC(=O)O [Farnesylthoiacetic acid] | 100 | 101 | 97.7 (inactive) | 96.1 (inactive)
CCCCCCCCC=CCCCCCCCC(=O)OCC(CO)OC(=O)CCCCCCCC=CCCCCCCCC (centres undefined) [1,2-Dioleoyl-glycerol (18:1)] | 100 | 104 | 95.2 (inactive) | 101 (inactive)
CCN1CCc2nc(N)oc2CC1.Cl.Cl [B-HT 933 dihydrochloride] | 99.5 | 104 | 97 (inactive) | 87.2 (inactive)
CCCCCC=CCC1OC1CC=CCC=CCCCC(=O)O (centres undefined) [11,12-Epoxyeicosatrienoic acid] | 104 | 110 | 93.8 (inactive) | 97.7 (inactive)
COc1cc(-c2oc3cc(O)cc(O)c3c(=O)c2OC2OC(CO)C(O)C(O)C2O)ccc1O (centres undefined) [Isorhamnetine-3-glucoside] | 102 | 98.2 | 97.6 (inactive) | 85.8 (inactive)
COc1cc(/C=C/C(=O)NCCn2c(C)cc3ccccc32)cc(OC)c1OC | 103 | 96.6 | 103 (inactive) | 106 (inactive)
Cl.O=S(=O)(c1cccc2c(Cl)cccc12)N1CCCNCC1 | 99 and 96.6 | 104 | 103 (inactive) and 93.2 (inactive) | 105 (inactive) and 97.4 (inactive)
NS(=O)(=O)c1cccc2c1c([N+](=O)[O-])cc1nc([O-])c([O-])nc12.[Na+].[Na+] [NBQX disodium] | 104 | 103 | 93.8 (inactive) | 91.8 (inactive)
CS(=O)(=O)Nc1ccc([N+](=O)[O-])cc1Oc1ccccc1 [Nimesulide] | 104 ± 4.5 | 107 ± 2.2 | 94.4 (inactive) | 96.5 (inactive)
CNC(=C[N+](=O)[O-])NCCSCc1ccc(CN(C)C)o1.Cl [Ranitidine.HCl] | 110 | 106 | 95.3 (inactive) | 103 (inactive)
CC(C)NCC(O)COc1ccc(CC(N)=O)cc1 (racemic) | 109 | 101 | 93.8 (inactive) | 88.2 (inactive)
N#CC(=Cc1ccc(O)c(O)c1)C(=O)NCCc1ccccc1 [Tyrphostin AG 698] | 84.3 | 91 | 87.8 (inactive) | 119 (inactive)
NC1CONC1=O (racemic) [DL-Cycloserine] | 101 | 96.8 | 92 (inactive) | 92.3 (inactive)
CCCCC=CCCCCCCCCC(=O)O [10(Z)-Pentadecenoic acid] | 101 | 102 | 103 (inactive) | 104 (inactive)
Cl.NC1C=CC=C(C(=O)O)C1 (centres undefined) [Gabaculine hydrochloride] | 103 | 108 | 102 (inactive) | 105 (inactive)
CC[n+]1c(C=CN(C)c2ccccc2)n(-c2ccccc2)c2ccc(-c3nc4ccccc4s3)cc21.[I-] [Akt Inhibitor IV] | 38.7 | 21.3 | 148 (active) | 66.5 (inactive)
O=C(O)C1=CC(=NNc2ccc(S(=O)(=O)Nc3ccccn3)cc2)C=CC1=O [Sulfasalazine] | 106 | 102 | 93 (inactive) | 88.7 (inactive)
CN(C)CCCC1(c2ccc(F)cc2)OCc2cc(C#N)ccc21 (centres undefined) [Escitalopram] | 100 | 86.1 | 98 (inactive) | 93.5 (inactive)
CCOC(=O)[C@H](Cc1ccc([N+](=O)[O-])cc1)NC(=O)c1ccccc1 [ethyl (2S)-2-(benzoylamino)-3-(4-nitrophenyl)propanoate] | 101 | 98.3 | 93.8 (inactive) | 95 (inactive)
COc1cc2ncn(-c3cc(OCc4ccc(S(C)(=O)=O)cc4)c(C(N)=O)s3)c2cc1OC [Polo-like Kinase Inhibitor I] | 104 | 96.2 | 92.8 (inactive) | 112 (inactive)
CCCCCCCCCCCCCCCC(=O)NCCO [Palmitylethanolamide] | 99.8 | 104 | 96.8 (inactive) | 95.5 (inactive)
CCC(C)C(=O)OC1CCC=C2C=CC(C)C(CCC3CC(O)CC(=O)O3)C21 (centres undefined) [Mevastatin] | 100.8 ± 0.37 | 87.1 ± 6.8 | 123 (active) | 95 (inactive)
CC1Cc2ccccc2N1NC(=O)c1ccc(Cl)c(S(N)(=O)=O)c1 (centres undefined) [Indapamide] | 106 | 101 | 88.5 (inactive) | 112 (inactive)
CC(C)=CCc1cc2c(cc1O)oc(=O)c1c3ccc(O)cc3oc21 | 106 | 95.7 | 94.4 (inactive) | 106 (inactive)
COc1cc2c(cc1OC)-c1cc(=Nc3c(C)cc(C)cc3C)n(C)c(=O)n1CC2.Cl [Trequinsin hydrochloride] | 96.4 | 111 | 85 (inactive) | 101 (inactive)
FC(F)(F)c1ccc(CNc2ccc(Cc3c[nH]c4ncccc34)cn2)cc1 | 75.5 | 74.9 | 108 (inactive) | 139 (inactive)

Structure (SMILES) | cell number (HCC1569 [1]) | cell number (TDF [2]) | H1.0 immunofluorescence intensity (TDF [3]) | H1.0 immunofluorescence intensity (HCC1569 [4])
Cc1nc2cc3nc(-c4cccs4)cnc3cc2n1C | 106 | 96.2 | 102 (inactive) | 94.7 (inactive)
CC1(NCC(O)COc2cccc3[nH]ccc23)CCC(C(C)(C)NC(=O)CBr)CC1 (centres undefined) [Pindobind-5HT1A] | 61.4 | 10.4 | 135 (active) | 178 (active)
COc1cc(CC2C(=O)OCC2Cc2ccc(OC)c(OC)c2)ccc1O (centres undefined) | 80.5 | 74.6 | 103 (inactive) | 156 (active)
CC(Cc1ccccc1)Nc1ncnc2c1ncn2C1OC(CO)C(O)C1O (stereo not drawn) [R(-)-N6-(2-Phenylisopropyl)adenosine] | 107 | 96.5 | 93.6 (inactive) | 102 (inactive)
CCc1[nH]c(-c2ccc(OC)cc2)nc1-c1ccncc1 | 98.5 | 99.6 | 97 (inactive) | 120 (inactive)
CCCCCC(O)C=CC=CCC=CCCCCC(=O)O (centres undefined) | 103 | 97.9 | 97.2 (inactive) | 101 (inactive)
CC#CCOC(=O)c1c(C)nc2sc3c(c2c1N)CCC(O)C3 (centres undefined) | 87.1 | 85.8 | 99.5 (inactive) | 134 (inactive)
CCCCCCCC/C=C\CCCCCCCC(=O)NCc1ccc(O)c(OC)c1 [(9Z)-N-(4-hydroxy-3-methoxybenzyl)-9-octadecenamide] | 40.4 | 91.5 | 95.2 (inactive) | 171 (active)
Cc1cc(Nc2nc(NC(C)c3ccc(F)cc3)c(C#N)cc2F)n[nH]1 (centres undefined) | 51.8 | 28 | 167 (active) | 146 (active)
O=C(Nc1ccccc1)c1cc([N+](=O)[O-])ccc1Cl | 98.3 | 90.5 | 100 (inactive) | 97.9 (inactive)
Nc1nc(Cl)nc2c1ncn2C1OC(CO)C(O)C1O (centres undefined) [2-Chloroadenosine] | 99.3 | 119 | 87.8 (inactive) | 89 (inactive)
COc1ccc2ccc(=O)oc2c1CC=C(C)C [Osthole] | 97.3 | 92.5 | 103 (inactive) | 99.9 (inactive)
CCOC(=O)C12CC1C(=NO)c1ccccc1O2 (centres undefined) | 100 | 105 | 93.9 (inactive) | 97.2 (inactive)
CN1C(=O)CCC1c1cccnc1 (single isomer, unassigned; (-)) [(-)-Cotinine] | 102 ± 1.1 | 112 ± 5.4 | 93.5 (inactive) | 93 (inactive)
Cc1coc2c1C(=O)C(=O)c1c-2ccc2c1CCCC2(C)C [Tanshinone IIA] | 85.3 ± 2.9 | 45.7 ± 6 | 113 (inactive) | 114 (inactive)
Cc1nc2sccn2c(=O)c1CCN1CCC(=C(c2ccccc2)c2ccc(F)cc2)CC1 [Diacylglycerol kinase inhibitor I] | 87.2 | 111 | 96 (inactive) | 118 (inactive)
CCOc1nc2cccc(C(=O)O)c2n1Cc1ccc(-c2ccccc2-c2nn[nH]n2)cc1 [Candesartan] | 104 | 97.2 | 99.8 (inactive) | 99.7 (inactive)
C=C[C@]1(C)C[C@@H](OC(=O)CO)[C@]2(C)[C@H](C)CC[C@]3(CCC(=O)[C@H]32)[C@@H](C)[C@@H]1O | 96.4 | 115 | 106 (inactive) | 95.9 (inactive)
CN(C)C(=N)N=C(N)N [Metformin] | 100 | 94 | 95.9 (inactive) | 101 (inactive)
O=C1CN(/N=C/c2ccc(-c3ccc([N+](=O)[O-])cc3)o2)C([O-])=N1.[Na+] | 93.8 | 104 | 97.3 (inactive) | 111 (inactive)
CCCCCC=CCC=CC=CC=CC(O)C(O)CCCC(=O)O (centres undefined) | 99.8 | 100 | 99.2 (inactive) | 96.6 (inactive)
CCCc1cc(C(N)=S)ccn1 [Prothionamide] | 106 | 97.3 | 99.4 (inactive) | 103 (inactive)
O=C1CSc2ccccc2N1Cc1cccc(C(F)(F)F)c1 [4-[3-(trifluoromethyl)benzyl]-2H-1,4-benzothiazin-3(4H)-one] | 102 | 106 | 96.3 (inactive) | 105 (inactive)
S=c1ccss1 [1,2-Dithiole-3-thione] | 101 | 103 | 89.6 (inactive) | 99.4 (inactive)
O=C1CN(N=Cc2ccc(-c3ccc([N+](=O)[O-])cc3)o2)C(=O)[N-]1.[Na+] [Dantrolene sodium] | 100 | 97 | 100 (inactive) | 102 (inactive)

Reference: the supplement of paper PMC7156485
